# Reference: the supplement of paper PMC6555819
# Experiments:
# Test in all cases: PBM binding z-score (relative to random genomic background probes); higher = stronger binding; sequences stand for … in GC…GCGATTGACAGCGTAGAATGAAGG
# [1] = system: PPARg:RXRa DBDmut IVT, anti-RXR (DBD mutation: RXRa K156A/R161A, NR concentration 270 nM, RXRa partner concentration 90 nM)
# Outline: (§1)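 Binding buffer was PBS pH 7.4 with 2% milk, 0.02% Triton X-100, 1 mM DTT, 0.2 mg/mL BSA and 0.4 mg/ml salmon testes DNA. In it, ligand-free nuclear receptor dimers were incubated 1 h on custom Agilent 4×180K protein-binding microarrays carrying double-stranded probes. Antibodies against each partner (one per run) detected binding, and z-scores were calculated against random background probes after regression normalization of scanned fluorescence.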
# [2] = system: PPARg:RXRa IVT, anti-PPARg (NR concentration 270 nM, RXRa partner concentration 90 nM)
# Outline: as §1
# [3] = system: PPARg DBDmut:RXRa IVT, anti-PPARg (DBD mutation: PPARg1 K132A/R137A, NR concentration 270 nM, RXRa partner concentration 90 nM)
# Outline: as §1
# [4] = system: PPARg DBDmut IVT, anti-PPARg (DBD mutation: PPARg1 K132A/R137A, NR concentration 270 nM)
# Outline: as §1
# [5] = system: PPARg homodimer (NR concentration 180 nM)
# Outline: as §1
# [6] = system: PXR:RXRa (NR concentration 270 nM, RXRa partner concentration 90 nM)
# Outline: as §1
# [7] = system: PXR homodimer (NR concentration 270 nM)
# Outline: as §1
# [8] = system: RARa:RXR (NR concentration 270 nM, RXRa partner concentration 90 nM)
# Outline: as §1
# [9] = system: RARa homodimer (NR concentration 270 nM)
# Outline: as §1
# [10] = system: RARb:RXRa (NR concentration 270 nM, RXRa partner concentration 90 nM)
# Outline: as §1
# [11] = system: RARb homodimer (NR concentration 270 nM)
# Outline: as §1
# [12] = system: RARg:RXRa (NR concentration 270 nM, RXRa partner concentration 90 nM)
# Outline: as §1
# [13] = system: RARg homodimer (NR concentration 270 nM)
# Outline: as §1
# [14] = system: RXRa DBDmut IVT, anti-RXR (DBD mutation: RXRa K156A/R161A, NR concentration 90 nM)
# Outline: as §1
# [15] = system: RXRa homodimer (NR concentration 180 nM)
# Outline: as §1
# [16] = system: THRa:RXRa (NR concentration 90 nM, RXRa partner concentration 90 nM)
# Outline: as §1
# [17] = system: THRa homodimer (NR concentration 90 nM)
# Outline: as §1
# [18] = system: VDR homodimer (NR concentration 270 nM)
# Outline: as §1
Sequence,PBM binding z-score [1],PBM binding z-score [2],PBM binding z-score [3],PBM binding z-score [4],PBM binding z-score [5],PBM binding z-score [6],PBM binding z-score [7],PBM binding z-score [8],PBM binding z-score [9],PBM binding z-score [10],PBM binding z-score [11],PBM binding z-score [12],PBM binding z-score [13],PBM binding z-score [14],PBM binding z-score [15],PBM binding z-score [16],PBM binding z-score [17],PBM binding z-score [18]
ATCTCTAGGTAAGACTCAGTTCAGGGAAGAACGC,1.95,0.842,1.12,0.798,0.913,1.19,1.64,0.799,1.28,0.579,0.949,0.767,0.451,0.408,0.569,1.12,0.955,1.72
GCTATTAGTTGCAAGGGCAACCGAATGATTCTCG,0.729,0.0802,-0.249,-0.171,0.499,0.243,0.11,-0.00266,-0.474,1.37,1.12,0.13,0.552,0.914,0.35,0.666,0.326,0.363
GTACCAAGGTGAATAGGTCATTGATGAGTAGGCG,3.17,4.04,0.503,0.284,4.15,2.62,0.883,4.41,1.5,3.56,3.98,4.79,3.34,-0.0633,3.5,2.82,0.757,0.849
ACAATTAGTTGAGACGAGGGCAACCGATAGGTTG,-0.0279,0.475,0.916,0.299,0.566,1.37,0.711,1.13,0.878,1.14,1.5,0.974,0.94,0.611,0.718,2.74,0.375,1.07
CCAACTGGGCCAAGGTCATTGATCAGTCAAAGCA,4.04,4.58,-0.617,-0.824,1.58,3.11,0.914,3.22,0.0494,3.39,3.25,3.49,2.52,1.67,3.17,3.45,2.23,2.57
CGTCAAAGTTCAAGGAAACGTAACAGAAAGCAGC,0.0711,1.12,0.307,1.1,1.84,3.45,1.73,2.73,1.33,5,3.35,4.85,5.68,4.06,3.84,1.49,-0.29,2.61
CGTACTGGGCCACGAAAGGTCATTGATTCAGTGA,5.64,5.82,1.54,0.503,4.05,5.71,2.11,5.78,1.22,4.17,4.58,4.97,4.48,0.97,5.18,3.83,1.09,2.78
TCGAGTAGGTTAGGGGCATTCATAATGGCGTCGA,2.14,1.72,-0.476,-0.145,0.584,0.584,0.233,0.705,0.173,1.07,0.847,0.406,0.583,0.422,0.801,0.804,0.251,0.868
